SMILES strings stand for the structures. Calls of active or inactive are those of the source. Unless noted, no stated cut-off is given here; in the data, active means inhibition above about 33%; inactive means the rest.

Tested on in the first assay: not listed separately
The assay is described as follows: compounds suppressing VP16-driven luciferase signal – cell-based, luminescence, high throughput, counter-screen for LRH-1 inverse agonist project (AID 651615). The settings on record: Gal4-VP16 luciferase reporter cells, at 3.6 µM, active compounds read high. Background: The purpose of a counterscreen is to sort out artefacts and off-target activity.
Turning to `Cc1ccc(/C=C/c2ccc(N(C)C)cc2)[n+](C)c1`, the inhibition is 67.4% (active).

Regarding `CCCCCCCC[n+]1cccc2c3ccccc3ccc21`, the inhibition is 93.8% (active).

In the case of `N=c1c2c(-c3ccccc3)c(-c3ccccc3)n(Cc3ccccc3)c2ncn1CCO`, the inhibition is 77.4% (active).

Turning to `COc1ccc(Nc2ncnc3ccc(Br)cc23)c(OC)c1`, the inhibition is 30.8% (active).

With `O=C(N/N=C/c1sc(N2CCOCC2)nc1-c1ccccc1)c1cccc(S(=O)(=O)N2CCOCC2)c1`, the inhibition was 87.4% (active).

On to `OCC1OC(n2cnc3c(NCc4ccccc4O)ncnc32)C(O)C1O` (stereo not given), for which the inhibition is 86.1% (active).

As for `CCn1c(C)cc(C(=O)COC(=O)c2ccccc2[N+](=O)[O-])c1C`, the inhibition is 81.4% (active).

`CCC(C)(C)c1ccc(OCCCC[n+]2cccc(C)c2C)c(C(C)(C)CC)c1`: the inhibition is 80.9% (active).

`CC(C)(C)c1ccc(Oc2ccc(N)cc2)cc1`: the inhibition is 60.1% (active).

`COc1ccccc1C(=O)Nc1nc2ccccc2s1`: the inhibition is 75.6% (active).

For `COc1cccc(/C=N/NC(=O)c2c(C)nc3ccc(Cl)cn23)c1O`, the inhibition is 83.5% (active).

As for `C=CCn1c(C)cc(C2=NNC(=NCC)SC2)c1C`, the inhibition is 75.6% (active).

`COc1cccc(Cn2c(NCc3cccnc3)nc3c2c(=O)n(C)c(=O)n3C)c1`: the inhibition was 62.8% (active).

Turning to `NC(=S)NN=Cc1nccc2c(C(F)(F)F)cccc12`, the inhibition is 66.5% (active).

For the compound `Cc1ccsc1C(=O)OCC(=O)c1cc(C)n(CC2CCCO2)c1C` (stereo not given), the inhibition is 39.8% (active).

With `CC(C)CC(=NNC(=O)c1ccncc1)c1cc(Cl)ccc1O`, the inhibition is 85.7% (active).

For the compound `CN(C)c1ccc(/C=C/c2ccc3c4ccccc4ccc3[n+]2-c2ccccc2)cc1`, the inhibition is 83% (active).

Consider `Cc1cccn2c(=O)c3cc(C(=O)NCCN4CCOCC4)c(=N)n(Cc4ccc(F)cc4)c3nc12`, for which the inhibition was 60.1% (active).

Regarding `O=C(Nc1ccon1)c1nc[nH]c1C(=O)NCc1ccccc1`, the inhibition is 68% (active).

For `CC(=NNC(=S)Nc1cccc(C)c1)c1ccccn1`, the inhibition is 68.8% (active).

In the case of `Cc1[nH]c(=O)c(C(=O)/C=C/c2ccccc2)c2c1CCCC2`, the inhibition was 74.8% (active).

`COC(=O)C12OCC34C(CC5C(C)=C(O)C(=O)CC5(C)C3C(O)C1O)OC(=O)C(OC(=O)C=C(C)C)C24` (stereo not given): the inhibition is 97.6% (active).

Take `CCCCCCn1c2c(c(=N)c3c1CCC3)CCC2`: the inhibition was 93.6% (active).

On to `COc1ccc(CCNc2ncnc3c2oc2ccccc23)cc1OC`, for which the inhibition was 55.6% (active).

For the compound `O=C(c1ccccc1)c1c2c(cc3sc4ccccc4[n+]13)-c1cccc3cccc-2c13`, the inhibition is 81.7% (active).

Consider `OCCCNc1nccc(-c2cc(Nc3cccc(Cl)c3)ncn2)n1`, for which the inhibition was 93.2% (active).

Regarding `O=c1c2ccccc2sc2ccc(C#CC3(O)CCCCC3)cc12`, the inhibition is 71.2% (active).

`COc1ccc(-c2oc3ccc(N4CCOCC4)cc3c2C#CCO)cc1`: the inhibition was 53.4% (active).

Turning to `CC[C@H]1CN2CCc3cc(OC)c(OC)cc3[C@@H]2C[C@@H]1C[C@H]1NCCc2cc(OC)c(OC)cc21`, the inhibition is 96.4% (active).

With `CC(=O)NC(c1ccc(Cl)cc1)c1ccc2cccnc2c1O` (stereo not given), the inhibition was 87% (active).

Another assay deals with transactivating tegument protein VP16 (Human herpesvirus 1). The assay is described as follows: compounds suppressing VP16-driven luciferase signal – cell-based, luminescence, single concentration, counter-screen for SRC2 inhibitor project (AID 652007; in the data active means inhibition above about 36%). The note with it: cell-based VP16 transactivation luciferase reporter, at 8.9 µM, active compounds read high.
With `COc1ccc(Nc2ncnc3ccc(Br)cc23)c(OC)c1`, the inhibition is 32.4% (inactive).

Take `CCOc1cc(/C=C(/C#N)c2ccc(Cl)cc2)cc(Cl)c1OCC(=O)O`: the inhibition was 77.6% (active).

`CC(C)(C)c1ccc(Oc2ccc(N)cc2)cc1`: the inhibition is 90.2% (active).

Regarding `C=CCn1c(C)cc(C2=NNC(=NCC)SC2)c1C`, the inhibition is 81.8% (active).

Take `Cc1ccsc1C(=O)OCC(=O)c1cc(C)n(CC2CCCO2)c1C` (stereo not given): the inhibition is 59.5% (active).

Turning to `Cc1ccc(C)c(S(=O)(=O)N2CCN(c3ncnc4sccc34)CC2)c1`, the inhibition was 32.8% (inactive).

For `Cc1[nH]c(=O)c(C(=O)/C=C/c2ccccc2)c2c1CCCC2`, the inhibition is 50.1% (active).

In the case of `CC(=O)N1CCCc2cc(S(=O)(=O)N3CCCC(C(=O)N4CCN(c5cccc(Cl)c5)CC4)C3)ccc21` (stereo not given), the inhibition was 14.8% (inactive).

Regarding `OCCCNc1nccc(-c2cc(Nc3cccc(Cl)c3)ncn2)n1`, the inhibition was 57.9% (active).

Regarding `O=C(Nc1ccc2c(c1)OCCO2)C1CCCC1`, the inhibition is -46% (inactive).

Another assay deals with Nuclear receptor coactivator 2 (Homo sapiens) (UniProt Q15596). Kind of assay: inhibition of GAL4-SRC2 driven luciferase expression – cell-based, luminescence, HEK293, triplicate, confirmation (AID 652008;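 active means mean inhibition above 46.5%, the solvent-only control mean plus 3 SD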;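 further: 0% = DMSO-treated cells and 100% = Gossypol at 36 µM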). The note with it: HEK293 GAL4-SRC2 luciferase reporter, at 8.9 µM, active compounds read high. A general note: In a reporter assay the amount or activity of a reporter protein is the signal.
Nuclear receptor coactivator 2 (Homo sapiens), sequence (Q15596 whole entry, looked up, the tested form may be a part): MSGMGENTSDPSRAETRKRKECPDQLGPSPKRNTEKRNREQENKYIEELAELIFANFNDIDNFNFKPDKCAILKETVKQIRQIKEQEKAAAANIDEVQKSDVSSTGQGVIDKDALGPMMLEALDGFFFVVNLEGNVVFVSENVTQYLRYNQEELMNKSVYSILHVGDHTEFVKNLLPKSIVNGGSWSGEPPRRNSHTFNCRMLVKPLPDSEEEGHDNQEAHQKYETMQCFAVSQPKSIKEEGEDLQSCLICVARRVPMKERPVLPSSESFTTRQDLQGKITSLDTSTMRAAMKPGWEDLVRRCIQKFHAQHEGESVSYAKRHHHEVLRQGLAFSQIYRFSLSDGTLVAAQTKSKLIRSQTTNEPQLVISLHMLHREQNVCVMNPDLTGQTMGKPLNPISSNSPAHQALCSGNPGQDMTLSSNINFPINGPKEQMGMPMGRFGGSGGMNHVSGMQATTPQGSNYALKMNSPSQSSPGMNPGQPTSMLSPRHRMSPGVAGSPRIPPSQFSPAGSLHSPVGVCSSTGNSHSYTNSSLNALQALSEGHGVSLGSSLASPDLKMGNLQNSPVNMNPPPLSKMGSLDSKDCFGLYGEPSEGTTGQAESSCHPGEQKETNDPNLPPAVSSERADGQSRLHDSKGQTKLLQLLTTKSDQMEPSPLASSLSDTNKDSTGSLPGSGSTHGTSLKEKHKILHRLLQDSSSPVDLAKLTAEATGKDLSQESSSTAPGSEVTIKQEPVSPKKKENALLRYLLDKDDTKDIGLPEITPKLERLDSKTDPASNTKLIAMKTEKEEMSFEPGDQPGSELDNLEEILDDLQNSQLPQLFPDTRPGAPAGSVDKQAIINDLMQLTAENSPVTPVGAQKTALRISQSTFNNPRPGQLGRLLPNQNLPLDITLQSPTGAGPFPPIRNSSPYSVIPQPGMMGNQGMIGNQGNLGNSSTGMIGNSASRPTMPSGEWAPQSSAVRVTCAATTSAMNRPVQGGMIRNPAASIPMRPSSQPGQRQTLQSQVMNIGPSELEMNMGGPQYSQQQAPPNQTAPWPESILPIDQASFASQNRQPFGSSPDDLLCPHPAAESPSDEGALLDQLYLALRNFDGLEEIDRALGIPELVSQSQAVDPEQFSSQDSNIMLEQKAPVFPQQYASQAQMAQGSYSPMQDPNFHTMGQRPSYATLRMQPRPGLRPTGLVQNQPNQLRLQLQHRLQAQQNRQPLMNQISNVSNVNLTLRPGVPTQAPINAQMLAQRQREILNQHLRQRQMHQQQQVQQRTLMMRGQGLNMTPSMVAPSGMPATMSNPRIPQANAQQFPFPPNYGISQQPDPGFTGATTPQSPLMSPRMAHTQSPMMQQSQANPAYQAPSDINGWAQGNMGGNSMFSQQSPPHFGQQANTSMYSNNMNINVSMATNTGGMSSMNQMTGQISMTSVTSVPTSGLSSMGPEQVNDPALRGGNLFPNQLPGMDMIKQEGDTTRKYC
Turning to `COc1ccc(Nc2ncnc3ccc(Br)cc23)c(OC)c1`, the inhibition was 93.8% (active).

In the case of `CCOc1cc(/C=C(/C#N)c2ccc(Cl)cc2)cc(Cl)c1OCC(=O)O`, the inhibition is 91% (active).

Consider `CC(C)(C)c1ccc(Oc2ccc(N)cc2)cc1`, for which the inhibition is 95.2% (active).

Consider `C=CCn1c(C)cc(C2=NNC(=NCC)SC2)c1C`, for which the inhibition was 93% (active).

Consider `Cc1ccsc1C(=O)OCC(=O)c1cc(C)n(CC2CCCO2)c1C` (stereo not given), for which the inhibition is 85% (active).

In the case of `Cc1ccc(C)c(S(=O)(=O)N2CCN(c3ncnc4sccc34)CC2)c1`, the inhibition is 53.3% (active).

Take `Cc1[nH]c(=O)c(C(=O)/C=C/c2ccccc2)c2c1CCCC2`: the inhibition is 63.9% (active).

Take `CC(=O)N1CCCc2cc(S(=O)(=O)N3CCCC(C(=O)N4CCN(c5cccc(Cl)c5)CC4)C3)ccc21` (stereo not given): the inhibition is 26.6% (inactive).

Regarding `OCCCNc1nccc(-c2cc(Nc3cccc(Cl)c3)ncn2)n1`, the inhibition is 49.7% (active).

For the compound `O=C(Nc1ccc2c(c1)OCCO2)C1CCCC1`, the inhibition was 51.9% (active).

Broadly, the inhibition is the drop in the measured response relative to a control, in per cent.
